Experimental data as given in PubChem BioAssay (EPA / NIEHS).
Inconclusive results are not listed. Where a structure was tested more than once in an assay, its records may differ in their call. Active and inactive are the calls of the source. The calls were made as follows: active = hit-call score of the fitted dose curve at least 0.9, where 1 is the maximum; inconclusive = response in the unintended direction; inactive = score below 0.9.

What was measured:
[1] = tested on: rat Monoamine Oxidase, MAO-A, Central (MAOAC), gene 29253; test: NVS_ENZ_rMAOAC: NovaScreen (NVS) Enzymatic Assay for rat Monoamine Oxidase, MAO-A, Central (MAOAC) (AID 2283243);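 also: potency refers to inhibition seen as signal drop below DMSO baseline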
How it was run: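 Inhibition of rat brain-derived MAO-A was read by scintillation counting after 1.5 h exposure. Compounds screened first at 25 uM in duplicate, then in dose series if active.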

[2] = tested on: bovine Angiotensin II Receptor Type 2 (AT2), gene 407157; test: NVS_GPCR_bAT2: NovaScreen (NVS) G Protein-Coupled Receptor Assay for bovine Angiotensin II Receptor Type 2 (AT2) (AID 2283240)
How it was run: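 Radioligand displacement on bovine cerebellar membranes, 1 hour incubation, filter-based scintillation counting; loss of signal vs DMSO. Duplicate single-point screen at 25 uM, then concentration-response to 50 uM maximum.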

[3] = target: Adenosine receptor A1 (Bos taurus) (UniProt P28190); test: NVS_GPCR_bAdoR_NonSelective: NovaScreen (NVS) G Protein-Coupled Receptor Assay for bovine Adenosine Receptor (AdoR), Non-selective Binding (AID 2283244)
Chain of Adenosine receptor A1 (Bos taurus) (P28190 whole entry, looked up): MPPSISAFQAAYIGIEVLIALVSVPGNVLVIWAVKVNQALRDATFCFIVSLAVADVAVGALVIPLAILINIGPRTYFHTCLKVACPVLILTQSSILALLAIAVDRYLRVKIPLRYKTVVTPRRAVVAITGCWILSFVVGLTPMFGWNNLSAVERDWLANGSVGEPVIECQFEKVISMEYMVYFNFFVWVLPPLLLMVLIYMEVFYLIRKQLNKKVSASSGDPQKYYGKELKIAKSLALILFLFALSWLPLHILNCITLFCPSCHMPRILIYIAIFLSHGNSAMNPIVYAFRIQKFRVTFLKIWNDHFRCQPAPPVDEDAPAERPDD
How it was run: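 Bovine striatal membranes, radioligand displacement binding, 1 h after dosing, filter-based scintillation counting. Screened in duplicate at 25 uM, then concentration-response up to 50 uM; loss of specific binding relative to DMSO.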

[4] = target: rat Monoamine Oxidase, MAO-B, Central (MAOBC), Maob (gene 25750) (UniProt P19643); test: NVS_ENZ_rMAOBC: NovaScreen (NVS) Enzymatic Assay for rat Monoamine Oxidase, MAO-B, Central (MAOBC) (AID 2283238)
How it was run: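 Rat brain tissue extract served as the cell-free MAO-B source; enzyme activity was read by scintillation counting 1.17 hours after compound addition. Loss of signal versus DMSO baseline was fitted; primary single-concentration screen at 25 uM, follow-up concentration-response up to 50 uM.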

[5] = target: human Serotonin, 5-Hydroxytryptamine Receptor 6 (5HT6), HTR6 (gene 3362) (UniProt P50406); test: NVS_GPCR_h5HT6: NovaScreen (NVS) G Protein-Coupled Receptor Assay for human Serotonin, 5-Hydroxytryptamine Receptor 6 (5HT6) (AID 2283253)
Chain of human Serotonin, 5-Hydroxytryptamine Receptor 6 (5HT6), HTR6 (gene 3362) (P50406 whole entry, looked up): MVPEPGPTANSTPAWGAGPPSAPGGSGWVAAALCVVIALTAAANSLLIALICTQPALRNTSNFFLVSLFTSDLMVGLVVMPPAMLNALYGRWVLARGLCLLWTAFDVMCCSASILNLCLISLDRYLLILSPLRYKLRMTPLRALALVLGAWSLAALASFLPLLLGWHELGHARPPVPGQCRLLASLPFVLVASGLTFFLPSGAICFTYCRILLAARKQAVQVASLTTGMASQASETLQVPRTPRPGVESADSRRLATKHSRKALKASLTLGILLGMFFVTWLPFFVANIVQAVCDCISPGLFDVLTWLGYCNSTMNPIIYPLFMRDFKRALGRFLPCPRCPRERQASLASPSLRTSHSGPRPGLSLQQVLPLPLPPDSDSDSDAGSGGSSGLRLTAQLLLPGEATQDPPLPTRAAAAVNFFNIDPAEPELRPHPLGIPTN
How it was run: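 Radioligand binding to 5HT6 in HEK293-derived membranes, cell-free, 1 h after dosing; bound ligand measured by filter-based scintillation counting. Primary screen in duplicate at 25 uM; actives retested in concentration series.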

[6] = target: sheep Cyclooxygenase-2 (Cox2), PTGS2 (gene 443460) (UniProt P79208); test: NVS_ENZ_oCOX2: NovaScreen (NVS) Enzymatic Assay for sheep Cyclooxygenase-2 (Cox2) (AID 2283231)
Chain of sheep Cyclooxygenase-2 (Cox2), PTGS2 (gene 443460) (P79208 whole entry, looked up): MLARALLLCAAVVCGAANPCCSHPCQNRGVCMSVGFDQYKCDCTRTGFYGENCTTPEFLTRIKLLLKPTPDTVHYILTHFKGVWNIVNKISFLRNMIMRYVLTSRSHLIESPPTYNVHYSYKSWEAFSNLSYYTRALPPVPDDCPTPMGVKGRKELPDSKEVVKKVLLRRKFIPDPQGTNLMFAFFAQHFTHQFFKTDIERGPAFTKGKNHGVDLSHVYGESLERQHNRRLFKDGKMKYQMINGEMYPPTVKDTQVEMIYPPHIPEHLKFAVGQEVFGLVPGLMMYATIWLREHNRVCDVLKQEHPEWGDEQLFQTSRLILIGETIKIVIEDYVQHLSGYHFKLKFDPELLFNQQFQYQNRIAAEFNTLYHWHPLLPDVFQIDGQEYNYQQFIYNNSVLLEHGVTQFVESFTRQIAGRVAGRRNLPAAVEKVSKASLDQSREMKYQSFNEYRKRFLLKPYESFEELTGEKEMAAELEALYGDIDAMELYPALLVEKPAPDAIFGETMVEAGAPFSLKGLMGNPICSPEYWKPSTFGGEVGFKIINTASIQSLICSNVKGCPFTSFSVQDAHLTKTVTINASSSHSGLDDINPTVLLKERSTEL
How it was run: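 Enzyme from ovine placenta, cell-free; colorimetric absorbance read 0.66 hour after dosing, loss of signal vs DMSO. Screened in duplicate at 25 uM, then concentration-response up to 50 uM.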

[7] = target: rat Acetylcholinesterase (AChE), Ache (gene 83817) (UniProt P37136); test: NVS_ENZ_rAChE: NovaScreen (NVS) Enzymatic Assay for rat Acetylcholinesterase (AChE) (AID 2283233)
How it was run: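 Rat brain membrane acetylcholinesterase activity measured colorimetrically 0.33 h after compound addition, loss of signal relative to DMSO. Primary screen in duplicate at 25 uM; actives re-run as concentration-response with 50 uM top concentration.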

[8] = target: guinea pig Opioid, Kappa 1 Receptor (OpiateK), OPRK1 (gene 100135587) (UniProt P41144); test: NVS_GPCR_gOpiateK: NovaScreen (NVS) G Protein-Coupled Receptor Assay for guinea pig Opioid, Kappa 1 Receptor (OpiateK) (AID 2283252);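 also: radioligand displacement from kappa opioid receptor in guinea pig cerebellar membranes; active means reduced radioligand binding relative to DMSO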
Chain of guinea pig Opioid, Kappa 1 Receptor (OpiateK), OPRK1 (gene 100135587) (P41144 whole entry, looked up): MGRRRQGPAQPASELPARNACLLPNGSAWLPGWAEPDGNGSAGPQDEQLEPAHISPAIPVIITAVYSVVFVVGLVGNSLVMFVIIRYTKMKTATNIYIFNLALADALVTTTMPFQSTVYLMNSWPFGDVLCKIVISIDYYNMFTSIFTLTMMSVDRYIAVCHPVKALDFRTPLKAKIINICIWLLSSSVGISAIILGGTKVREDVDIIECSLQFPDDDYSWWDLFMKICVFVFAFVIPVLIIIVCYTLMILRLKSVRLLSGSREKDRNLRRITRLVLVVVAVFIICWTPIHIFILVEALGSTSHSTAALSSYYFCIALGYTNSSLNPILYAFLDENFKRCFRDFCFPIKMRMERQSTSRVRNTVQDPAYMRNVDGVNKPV
How it was run: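 Guinea pig cerebellar membranes were incubated with a radioligand for 2 h after compound addition; bound radioactivity was read by filter-based scintillation counting. Loss of specific binding relative to DMSO baseline defined activity; primary screen at 25 uM in duplicate.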

[9] = tested on: guinea pig Leukotriene B4 Receptor (LTB4), gene 100379538; test: NVS_GPCR_gLTB4: NovaScreen (NVS) G Protein-Coupled Receptor Assay for guinea pig Leukotriene B4 Receptor (LTB4) (AID 2283247)
How it was run: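 Radioligand displacement on guinea pig spleen membranes, filter-based scintillation counting 2 h after dosing. Primary duplicate single point at 25 uM; hits over threshold (e.g. 30% inhibition) run in concentration-response up to 50 uM, DMSO baseline.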

[10] = target: human Serotonin, 5-Hydroxytryptamine Receptor 2A (5HT2A), HTR2A (gene 3356) (UniProt P28223); test: NVS_GPCR_h5HT2A: NovaScreen (NVS) G Protein-Coupled Receptor Assay for human Serotonin, 5-Hydroxytryptamine Receptor 2A (5HT2A) (AID 2283249)
Chain of human Serotonin, 5-Hydroxytryptamine Receptor 2A (5HT2A), HTR2A (gene 3356) (P28223 whole entry, looked up): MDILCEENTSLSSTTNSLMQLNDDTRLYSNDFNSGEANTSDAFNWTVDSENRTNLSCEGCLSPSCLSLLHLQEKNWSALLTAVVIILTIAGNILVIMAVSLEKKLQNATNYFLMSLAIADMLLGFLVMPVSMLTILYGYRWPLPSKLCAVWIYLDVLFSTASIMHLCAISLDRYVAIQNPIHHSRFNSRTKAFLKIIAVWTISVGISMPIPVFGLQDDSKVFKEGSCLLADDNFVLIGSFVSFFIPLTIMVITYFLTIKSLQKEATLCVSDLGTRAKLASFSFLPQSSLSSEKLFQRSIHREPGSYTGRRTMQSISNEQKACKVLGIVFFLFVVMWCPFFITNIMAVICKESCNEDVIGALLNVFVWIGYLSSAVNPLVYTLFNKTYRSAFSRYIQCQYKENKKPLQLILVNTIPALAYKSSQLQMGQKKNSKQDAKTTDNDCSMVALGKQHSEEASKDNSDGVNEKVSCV
How it was run: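 Human cortex membranes, cell-free radioligand binding; filter-based scintillation read 1.5 h after dosing. Duplicate screen at 25 uM first; displacement of specific binding (loss of signal) versus DMSO.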

[11] = tested on: guinea pig Muscarinic, Peripheral (Mperiperal) Receptor, Non-selective Binding, gene 100379235; test: NVS_GPCR_gMPeripheral_NonSelective: NovaScreen (NVS) G Protein-Coupled Receptor Assay for guinea pig Muscarinic, Peripheral (Mperiperal) Receptor, Non-selective Binding (AID 2283250)
How it was run: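 Guinea pig bladder membranes, radioligand binding read 1 h after dosing by filter scintillation counting; loss of signal vs DMSO. Primary duplicate screen at 25 uM, then concentration-response up to 50 uM.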

[12] = target: human Serotonin, 5-Hydroxytryptamine Receptor 5A (5HT5A), HTR5A (gene 3361) (UniProt P47898); test: NVS_GPCR_h5HT5A: NovaScreen (NVS) G Protein-Coupled Receptor Assay for human Serotonin, 5-Hydroxytryptamine Receptor 5A (5HT5A) (AID 2283251)
Chain of human Serotonin, 5-Hydroxytryptamine Receptor 5A (5HT5A), HTR5A (gene 3361) (P47898 whole entry, looked up): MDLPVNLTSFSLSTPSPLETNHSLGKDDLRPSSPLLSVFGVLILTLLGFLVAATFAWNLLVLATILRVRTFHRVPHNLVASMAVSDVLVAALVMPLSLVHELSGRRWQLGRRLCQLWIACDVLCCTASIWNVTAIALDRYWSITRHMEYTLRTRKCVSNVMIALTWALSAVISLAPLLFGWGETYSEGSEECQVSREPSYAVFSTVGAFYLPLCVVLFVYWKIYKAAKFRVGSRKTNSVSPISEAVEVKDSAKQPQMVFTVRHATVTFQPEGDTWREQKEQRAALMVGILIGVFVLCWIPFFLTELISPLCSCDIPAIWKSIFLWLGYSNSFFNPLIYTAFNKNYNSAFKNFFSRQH
How it was run: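 Cell-free radioligand displacement binding on HEK293-derived membrane protein, 1 h incubation, filter-based scintillation counting. Primary screen in duplicate at 25 uM, actives followed in concentration series; loss of signal fitted versus DMSO.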

[13] = target: rat Constitutive Nitric Oxide Synthase (CNOS), Nos1 (gene 24598) (UniProt P29476); test: NVS_ENZ_rCNOS: NovaScreen (NVS) Enzymatic Assay for rat Constitutive Nitric Oxide Synthase (CNOS) (AID 2283236)
Chain of rat Constitutive Nitric Oxide Synthase (CNOS), Nos1 (gene 24598) (P29476 whole entry, looked up): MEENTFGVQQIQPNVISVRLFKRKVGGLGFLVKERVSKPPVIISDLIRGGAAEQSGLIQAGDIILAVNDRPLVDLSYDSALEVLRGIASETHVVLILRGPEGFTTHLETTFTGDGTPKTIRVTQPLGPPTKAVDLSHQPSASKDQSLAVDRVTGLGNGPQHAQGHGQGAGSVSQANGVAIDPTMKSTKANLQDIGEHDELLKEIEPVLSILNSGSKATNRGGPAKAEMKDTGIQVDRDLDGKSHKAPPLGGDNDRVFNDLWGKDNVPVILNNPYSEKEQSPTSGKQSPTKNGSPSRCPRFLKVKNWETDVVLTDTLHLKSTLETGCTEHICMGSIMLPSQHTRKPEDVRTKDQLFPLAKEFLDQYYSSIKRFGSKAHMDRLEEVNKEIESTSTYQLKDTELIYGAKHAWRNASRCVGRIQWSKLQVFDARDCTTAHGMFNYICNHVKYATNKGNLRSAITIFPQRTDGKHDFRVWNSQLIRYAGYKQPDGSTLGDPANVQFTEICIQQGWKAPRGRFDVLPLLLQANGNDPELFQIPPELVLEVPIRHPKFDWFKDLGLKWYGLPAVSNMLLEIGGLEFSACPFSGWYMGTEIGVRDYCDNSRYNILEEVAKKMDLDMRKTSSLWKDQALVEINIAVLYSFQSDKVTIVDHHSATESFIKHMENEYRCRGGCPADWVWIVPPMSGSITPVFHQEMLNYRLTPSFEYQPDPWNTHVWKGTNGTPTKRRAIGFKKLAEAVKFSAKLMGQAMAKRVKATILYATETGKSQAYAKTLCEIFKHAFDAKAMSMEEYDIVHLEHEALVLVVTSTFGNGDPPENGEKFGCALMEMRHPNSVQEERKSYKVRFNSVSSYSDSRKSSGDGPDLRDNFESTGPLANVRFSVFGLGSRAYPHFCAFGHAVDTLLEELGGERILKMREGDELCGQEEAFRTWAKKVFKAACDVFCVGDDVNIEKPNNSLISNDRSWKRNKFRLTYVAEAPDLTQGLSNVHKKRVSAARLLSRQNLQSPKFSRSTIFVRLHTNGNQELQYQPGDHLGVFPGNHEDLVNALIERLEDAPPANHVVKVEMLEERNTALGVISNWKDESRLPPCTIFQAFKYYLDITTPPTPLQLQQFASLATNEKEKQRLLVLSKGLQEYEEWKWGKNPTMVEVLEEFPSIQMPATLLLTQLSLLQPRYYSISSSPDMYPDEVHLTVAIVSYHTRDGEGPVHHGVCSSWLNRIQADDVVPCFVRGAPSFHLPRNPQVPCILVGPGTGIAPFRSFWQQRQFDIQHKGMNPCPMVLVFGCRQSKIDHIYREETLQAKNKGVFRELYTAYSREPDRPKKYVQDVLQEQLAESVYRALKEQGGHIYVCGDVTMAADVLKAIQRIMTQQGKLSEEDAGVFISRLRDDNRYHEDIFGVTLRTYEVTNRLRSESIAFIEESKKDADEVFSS
How it was run: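 Enzyme activity in rat brain membrane preparation, read 1 h after dosing by filter-based radiometric scintillation counting. Primary screen in duplicate at 25 uM; actives (e.g., ≥30% inhibition) then run in concentration-response up to 50 uM.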

[14] = target: rat Catechol-O-Methyl Transferase (COMT), Comt (gene 24267) (UniProt P22734); test: NVS_ENZ_rCOMT: NovaScreen (NVS) Enzymatic Assay for rat Catechol-O-Methyl Transferase (COMT) (AID 2283235)
Chain of rat Catechol-O-Methyl Transferase (COMT), Comt (gene 24267) (P22734 whole entry, looked up): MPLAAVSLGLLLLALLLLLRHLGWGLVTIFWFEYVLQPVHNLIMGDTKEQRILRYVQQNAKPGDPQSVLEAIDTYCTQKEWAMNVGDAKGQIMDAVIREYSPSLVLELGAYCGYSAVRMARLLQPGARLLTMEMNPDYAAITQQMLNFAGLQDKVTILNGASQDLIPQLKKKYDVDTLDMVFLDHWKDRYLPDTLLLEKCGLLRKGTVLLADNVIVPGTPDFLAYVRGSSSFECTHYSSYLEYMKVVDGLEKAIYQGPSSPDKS
How it was run: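 Cell-free enzyme activity with protein extracted from rat dorsal striatum, measured by HPLC with absorbance detection. Compounds screened at 25 uM in duplicate; actives then run in concentration-response up to 50 uM, loss of signal versus DMSO.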

[15] = target: rat Monoamine Oxidase, MAO-B, Peripheral (MAOBP), Maob (gene 25750) (UniProt P19643); test: NVS_ENZ_rMAOBP: NovaScreen (NVS) Enzymatic Assay for rat Monoamine Oxidase, MAO-B, Peripheral (MAOBP) (AID 2283242)
[16] = target: sheep Cyclooxygenase-1 (Cox1), PTGS1 (gene 443551) (UniProt P05979); test: NVS_ENZ_oCOX1: NovaScreen (NVS) Enzymatic Assay for sheep Cyclooxygenase-1 (Cox1) (AID 2283239);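 also: actives reduce cyclooxygenase activity so potencies are for inhibitors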
Chain of sheep Cyclooxygenase-1 (Cox1), PTGS1 (gene 443551) (P05979 whole entry, looked up): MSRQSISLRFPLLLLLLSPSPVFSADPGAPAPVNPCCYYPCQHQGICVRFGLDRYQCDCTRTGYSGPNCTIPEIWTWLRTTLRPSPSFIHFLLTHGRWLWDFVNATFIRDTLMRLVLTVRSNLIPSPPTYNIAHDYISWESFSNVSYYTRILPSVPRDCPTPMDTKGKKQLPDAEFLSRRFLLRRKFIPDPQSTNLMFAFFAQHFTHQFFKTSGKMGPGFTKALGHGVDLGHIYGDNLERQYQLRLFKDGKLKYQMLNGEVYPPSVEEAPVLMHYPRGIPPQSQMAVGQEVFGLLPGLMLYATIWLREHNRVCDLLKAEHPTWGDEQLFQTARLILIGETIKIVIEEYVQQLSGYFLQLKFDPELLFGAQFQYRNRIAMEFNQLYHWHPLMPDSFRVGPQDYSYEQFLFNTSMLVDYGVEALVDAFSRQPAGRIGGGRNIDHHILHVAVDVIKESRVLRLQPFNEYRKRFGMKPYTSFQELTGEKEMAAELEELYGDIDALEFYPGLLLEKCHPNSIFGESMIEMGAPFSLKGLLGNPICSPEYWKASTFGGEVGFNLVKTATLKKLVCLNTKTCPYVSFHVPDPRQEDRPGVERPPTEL
How it was run: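 COX1 from ovine seminal vesicles, activity read colorimetrically about 0.66 h after dosing. Primary screen in duplicate at 25 uM; actives retested in concentration series; loss of signal fitted versus DMSO.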

[17] = target: guinea pig Leukotriene D4 Receptor (LTD4), CYSLTR1 (gene 100135514) (UniProt Q2NNR5); test: NVS_GPCR_gLTD4: NovaScreen (NVS) G Protein-Coupled Receptor Assay for guinea pig Leukotriene D4 Receptor (LTD4) (AID 2283248)
How it was run: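 Radioligand displacement on guinea pig lung membranes, 1 h incubation, filtration and scintillation counting; DMSO as negative control. Duplicate 25 uM primary screen, then singleton concentration-response up to 50 uM.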

For Nc1ccc(-c2ccc(N)cc2)cc1, the AC50 [1] was 16.6 µM (active).

With CCNc1nc(NC(C)C)nc(SC)n1 the outcome [2] was “inactive” and the AC50 [3] was 13.4 µM (active).

With Oc1ccc(Cl)cc1Cl the AC50 [4] was 7.6 µM (active), the outcome [1] was “inactive” and the outcome [5] was “inactive”.

In the case of Cc1ccc(O)c(C)c1, the AC50 [6] is reported as 18.4 µM (active).

In the case of C[C@]12CCC(=O)C=C1CC[C@@H]1[C@@H]2CC[C@]2(C)C(=O)CC[C@@H]12, the AC50 [7] is reported as 24.4 µM (active) and the outcome [8] is reported as “inactive”.

For Oc1ccc(C(c2ccc(O)cc2)(C(F)(F)F)C(F)(F)F)cc1, the AC50 [9] was 0.436 µM (active), the AC50 [10] was 10.4 µM (active) and the AC50 [11] was 13.6 µM (active). For the same compound, the AC50 [12] was 8.39 µM (active), the AC50 [8] was 14 µM (active) and the AC50 [5] was 0.352 µM (active).

With Cc1cccc(C)c1N the outcome [6] was “inactive” and the outcome [10] was “inactive”.

With O=S(=O)(O)C(F)(F)C(F)(F)C(F)(F)C(F)(F)F the AC50 [9] was 12.2 µM (active).

COc1ccc(O)c(C(C)(C)C)c1 was tested, and the outcome [12] was “inactive” and the AC50 [5] was 25 µM (active).

For CN(C)c1nc(=O)n(C2CCCCC2)c(=O)n1C, the outcome [13] was “inactive”.

For O=C(N[C@H]1CN2CCC1CC2)c1cc2ccoc2cn1, the outcome [11] was “inactive” and the outcome [8] was “inactive”.

For Cc1ccccc1CO[C@@H]1C[C@@]2(C(C)C)CC[C@]1(C)O2, the outcome [14] was “inactive”.

With Cc1ccccc1O the outcome [3] was “inactive”.

In the case of CC(C)(O)C(=O)Nc1ccc([N+](=O)[O-])c(C(F)(F)F)c1, the AC50 [4] is reported as 12.1 µM (active), the outcome [15] is reported as “inactive” and the outcome [8] is reported as “inactive”.

In the case of CN(C)CCO, the outcome [13] is reported as “inactive”.

CCC(C)(CC)c1cc(NC(=O)c2c(OC)cccc2OC)on1 was tested, and the outcome [14] was “inactive”.

In the case of O=S(=O)(O)C(F)(F)C(F)(F)C(F)(F)C(F)(F)C(F)(F)C(F)(F)F, the AC50 [9] is reported as 10.8 µM (active).

With CCCCCCCCCc1ccc(O)cc1 the outcome [16] was “inactive”.

For Oc1c(Cl)c(Cl)c(Cl)c(Cl)c1Cl, the AC50 [1] was 15.5 µM (active), the outcome [3] was “inactive” and the outcome [17] was “inactive”. The AC50 [8] was 12.6 µM (active) and the outcome [8] was “inactive”.
